Shown are actives, neighbours in structure and some others; about 1.6% of the full set was active somewhere.
KCNQ2 inh = inhibitors of rat KCNQ2 potassium channel; actives 1.1% (n = 310,000); CHO-K1 KCNQ2, FluxOR thallium flux, 20 min; hits give low values; O88943; AID 2156; B-score at 10 µM;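 active means fluorescence ratio B-score at most minus 3 library SDs, with starting brightness B-score within 2 library SDs, cut at about -5.5 in these data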
KCNQ2 pot = potentiators of rat KCNQ2 potassium channel; O88943; CHO-K1 KCNQ2, FluxOR thallium flux fluorescence; hits give high values; B-score at 10 µM; actives 0.54% (n = 310,000);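 active means fluorescence ratio B-score at least 3 SD of library B-scores, with initial fluorescence B-score within 3 of them, cut at about 5.3 in these data; same plate scores as AID 2156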;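 further: B-score of peak minus minimum over baseline fluorescence ratio after K+ and Tl+ stimulus; positive B-score means potentiation of KCNQ2 with more thallium influx and brighter signal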
Kir21 confirm = confirmation of mouse Kir2.1 potassium channel inhibitors; shares compounds with KCNQ2 pot; Kir2.1-expressing cells, FluxOR thallium flux fluorescence; hits give low values; Tl flux remaining, % of negative control (hits give low values), % at 10 µM; actives 41% (n = 2,300);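 active means Primary-screen hit whose thallium flux fell at least 3 control SD below untreated wells in both duplicates, with normal baseline fluorescence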
Target sequence (P35561 whole entry, looked up): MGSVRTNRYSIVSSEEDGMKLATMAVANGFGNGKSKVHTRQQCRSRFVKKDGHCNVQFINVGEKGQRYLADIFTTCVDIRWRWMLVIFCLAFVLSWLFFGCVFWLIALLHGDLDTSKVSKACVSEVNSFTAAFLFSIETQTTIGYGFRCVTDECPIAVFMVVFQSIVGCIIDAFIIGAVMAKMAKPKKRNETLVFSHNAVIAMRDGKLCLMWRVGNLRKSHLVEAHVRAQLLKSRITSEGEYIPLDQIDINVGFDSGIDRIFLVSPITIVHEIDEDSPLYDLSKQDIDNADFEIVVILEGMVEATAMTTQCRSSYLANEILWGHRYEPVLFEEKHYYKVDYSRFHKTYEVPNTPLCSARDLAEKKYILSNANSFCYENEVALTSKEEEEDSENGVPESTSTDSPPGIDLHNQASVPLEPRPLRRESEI
HEK293 ctr = counter-screen for Kir2.1 inhibitors: effect in parental HEK293 cells. FluxOR thallium flux fluorescence; 0% = unstimulated blank wells. actives 19% (n = 2,300). shares compounds with KCNQ2 pot. FluxOR signal as % of negative control (100 = no effect), % at 10 µM;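 active means dye signal at least 3 control SD above or below untreated wells in both duplicates, raw fluorescence within 3, either direction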;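 further: percent is based on the flux ratio of peak minus minimum fluorescence over baseline F0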
CHO-K1 Tl ctr = alters thallium flux in parental CHO-K1 cells, KCNQ2 counter-screen; shares compounds with KCNQ2 pot; FluxOR thallium flux fluorescence; zero = vehicle mean+3SD, 100% = vehicle-minus-blank window; activity increase over 3SD of controls, % at 10 µM; actives 43% (n = 1,200); AID 2282;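 active means signal rise of at least 3 SD above the untreated control mean, in both duplicate wells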;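 further: counter screen of KCNQ2 potentiator hits so any rise reflects channel-independent effects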
KCNQ1 pot spec = selectivity of KCNQ2 potentiators: effect on human KCNQ1; shares compounds with KCNQ2 pot; activation over 3SD threshold, % at 10 µM; CHO KCNQ1 stable, FluxOR thallium flux fluorescence; beyond 3SD, as % of vehicle-control signal; actives 28% (n = 1,200);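 active means fluorescence ratio rise of at least 3 SD of vehicle wells above their mean, in both replicate wells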
KCNQ2 pot conf = confirmation of rat KCNQ2 potassium channel potentiators; actives 68% (n = 1,200); potentiation, less the hit threshold, % at 10 µM; shares compounds with KCNQ2 pot; CHO-KCNQ2 cells, FluxOR thallium flux fluorescence;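 active means fluorescence ratio rising 3 SD or more over the vehicle control mean in both replicates, plus primary screen hit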;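 further: peak minus minimum thallium fluorescence divided by baseline after K/Tl stimulus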
Kir2-1 sel = mouse Kir2.1 off-target activity of KCNQ2 potentiators | shares compounds with KCNQ2 pot | HEK293 Kir2.1, FluxOR thallium flux fluorescence | activity over 3SD threshold, % at 10 µM | actives 2% (n = 1,200);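 active means fluorescence ratio rise of at least 3 SD above the vehicle-control mean, seen in both replicates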
KCNQ2 W236L MoA = rat KCNQ2 W236L mutant potentiation by KCNQ2 potentiators | shares compounds with KCNQ2 pot | current increase over 3SD of negative controls (%), hits give high values, % at 25 µM | actives 10% (n = 940) | AID 2558 | CHO KCNQ2-W236L, automated patch clamp current;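 active means current increase at least 3 SD of the untreated controls above them in both duplicate recordings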
Of the large screens only hits and unclear results are named; the others gave an inactive call (follow-up assays come after a bar, where shown).

O=C(Oc1ccc(C(=S)N2CCOCC2)cc1)c1ccccc1F	none | Kir21 confirm 71.0% | HEK293 ctr inactive
O=c1c2ccc(Cl)cc2nc(-c2cccc(C(F)(F)F)c2)n1O	KCNQ2 pot 18 | Kir21 confirm inactive | HEK293 ctr 498.0% | CHO-K1 Tl ctr inactive | KCNQ1 pot spec inactive | KCNQ2 pot conf 65.7 | Kir2-1 sel 4.2 | KCNQ2 W236L MoA inactive
Cc1cc(Nc2cccc([N+](=O)[O-])c2)c2cccc(C)c2n1	none (no result: KCNQ2 pot)
CC(C)c1ccccc1NC(=S)NCc1ccncc1	none
CCOC(=O)N1CCN(C(=O)c2cccc(N3C(=O)NC4CC3(C)Oc3ccc(Cl)cc34)c2)CC1 (stereo not given)	none (no result: KCNQ2 pot)
CN(C)c1ccc(Cl)cc1N	none
COc1ccccc1NC(=O)COc1ccc2ccccc2c1	none (no result: KCNQ2 pot)
COc1cc(-c2cc(C(=O)Nc3ccc(S(N)(=O)=O)cc3)c3ccccc3n2)cc(OC)c1OC	none (no result: KCNQ2 pot)
COc1ccc(C(C(=O)NC2CCCC2)N(Cc2cccnc2)C(=O)c2snc(C(N)=O)c2N)cc1OC (stereo not given)	none
S=C(NCc1ccccc1)NC1CCCc2ccccc21 (stereo not given)	none (no result: KCNQ2 pot) | Kir21 confirm inactive | HEK293 ctr inactive
CCOc1cc(CNCc2ccncc2)cc(Br)c1OCc1ccccc1F	none (no result: KCNQ2 pot) | Kir21 confirm 52% | HEK293 ctr inactive
CCN(c1cccc(C)c1)S(=O)(=O)c1ccc(-c2cc(C)no2)s1	none (no result: KCNQ2 pot)
Cc1ccc[n+](CC(=O)Nc2cc(C(F)(F)F)ccc2Cl)c1	none
CN(CCCS(=O)(=O)[O-])c1ccc(/C=C/c2ccc3ccccc3[n+]2C)cc1	none (no result: KCNQ2 pot)
Cc1ccc2c(CN3CCCCC3C)cc(=O)oc2c1C (stereo not given)	KCNQ2 pot 24 | Kir21 confirm inactive | HEK293 ctr inactive | CHO-K1 Tl ctr inactive | KCNQ1 pot spec inactive | KCNQ2 pot conf inactive | Kir2-1 sel inactive
Cc1ccc(C(C)C)c(OCCNCc2ccccc2)c1	none | Kir21 confirm 16% | HEK293 ctr inactive
Cc1cc(OCC(=O)NNC(=S)NC(=O)c2ccc(Br)o2)ccc1Cl	KCNQ2 pot 8.1 | Kir21 confirm inactive | HEK293 ctr inactive | CHO-K1 Tl ctr 90 | KCNQ1 pot spec inactive | KCNQ2 pot conf inactive | Kir2-1 sel inactive
COc1ccc2ccccc2c1CNC(C)CCc1ccccc1 (stereo not given)	none (no result: KCNQ2 pot) | Kir21 confirm 40.5% | HEK293 ctr inactive
Cc1cccc(C(=O)NNC(=S)NC(=O)c2ccccc2)c1	none
Cc1ccc(/C=C/C(=O)c2ccccc(=O)c2O)cc1C	KCNQ2 pot 6.1 | Kir21 confirm inactive | HEK293 ctr inactive | CHO-K1 Tl ctr inactive | KCNQ1 pot spec inactive | KCNQ2 pot conf 0.8 | Kir2-1 sel inactive | KCNQ2 W236L MoA inactive
CCCCC(C(=O)O)C(C)CC(=O)Nc1nccs1 (stereo not given)	none
C/C(=N\NC(=O)c1cccc(Br)c1)c1ccccn1	KCNQ2 pot 7.7 | Kir21 confirm inactive | HEK293 ctr inactive | CHO-K1 Tl ctr inactive | KCNQ1 pot spec inactive | KCNQ2 pot conf inactive | Kir2-1 sel inactive
C(=C\c1ccccc1)/CN1CCN(C(c2ccccc2)c2ccccc2)CC1	none (no result: KCNQ2 pot)
O=S(=O)(/C(=C/c1ccc(C(F)(F)F)cc1)c1nc2ccccc2[nH]1)c1ccccc1	KCNQ2 inh -7.84 | Kir21 confirm inactive | HEK293 ctr inactive
Cc1ccc(Cl)c(OCCCCN(C)Cc2ccccc2)c1	none (no result: KCNQ2 pot) | Kir21 confirm 20% | HEK293 ctr inactive
c1ccc(CSc2nnc(-c3cccs3)n2Cc2ccco2)cc1	KCNQ2 inh -6 | Kir21 confirm 65% | HEK293 ctr inactive
COc1cc(NC(=S)N2CCN(S(=O)(=O)c3ccccc3)CC2)cc(OC)c1	none (no result: KCNQ2 pot)
Cc1oc(-c2ccc(Cl)cc2)nc1CN1CCC(C(=O)NCCCN2CCOCC2)CC1	none
COc1ccc(CCN2CC(C(=O)N(C)CCOc3ccccc3)CCC2=O)cc1 (stereo not given)	none (no result: KCNQ2 pot)
C/[N+]([O-])=C\c1cccc(OCCN2CCN(c3ncc(C(F)(F)F)cc3Cl)CC2)c1	none
COc1cc(NC(=O)c2cc([N+](=O)[O-])ccc2NC(=O)CN2CCN(c3ccccn3)CC2)cc(OC)c1	none (no result: KCNQ2 pot)
O=C(NCc1ccco1)c1ccc(-c2ccc(Cl)cc2)o1	none (no result: KCNQ2 pot)
CCOc1ccc(NC(=O)CN(C)C(=O)c2cc(C)on2)cc1OCC	none
Cc1ccc(S(=O)(=O)CCC(=O)c2cccc([N+](=O)[O-])c2)cc1	KCNQ2 inh -13 | Kir21 confirm 51% | HEK293 ctr 58%
N#CC(C(=O)NCCc1ccccc1)c1nc2ccccc2nc1N1CCCCC1 (stereo not given)	none (no result: KCNQ2 pot)
Cc1ccc(S(=O)(=O)N2CCN(Cc3ccco3)CC2)cc1C	none (no result: KCNQ2 pot)
Cc1c(C)n(C)c2ccc(C(=O)N3CCN(c4ccccc4)CC3)cc12	none (no result: KCNQ2 pot)
CC(C)(C)c1nn(-c2ccccc2)c2nc(Cl)c(C=O)cc12	none (no result: KCNQ2 pot)
CSC(=S)N/N=C/c1ccccc1	KCNQ2 pot 9.34 | Kir21 confirm inactive | HEK293 ctr 218.5% | CHO-K1 Tl ctr inactive | KCNQ1 pot spec 9.4 | KCNQ2 pot conf 7.4 | Kir2-1 sel inactive | KCNQ2 W236L MoA inactive
COc1ccc(C(=O)/C(=C\c2ccco2)N2C=CC=CC2=C(C#N)C#N)cc1	none (no result: KCNQ2 pot) | Kir21 confirm 70% | HEK293 ctr 61%
CC(C)(C)n1nc2c(c1NC(=O)COc1ccc(Cl)cc1)CSC2	none (no result: KCNQ2 pot)
CCOCCCNC(=O)c1cc2c(s1)-c1ccccc1SC2	none
CCOc1ccc2nc(CN3CCN(Cc4ccsc4)C(CCO)C3)ccc2c1 (stereo not given)	none (no result: KCNQ2 pot)
O=C(NC1=NCCS1)c1cc(-c2cccc(Br)c2)nc2ccccc12	none (no result: KCNQ2 pot)
O=C1NC2(CCN(Cc3ccccc3)CC2)Oc2ccccc21	none (no result: KCNQ2 pot)
CCCNC(=O)N1CCC(C(=O)c2cccc(F)c2)CC1	none
COc1ccc(S(=O)(=O)N(C)CC(=O)NCc2cccnc2)cc1Cl	none
C=C1c2cc3c(cc2NC(=S)N1Cc1ccccc1)OCO3	none
Cc1ccccc1Nc1nc(N)nc(COC(=O)[C@@H](NC(=O)c2c(F)cccc2F)C(C)C)n1	none
Cc1ccc(C(C)C)cc1S(=O)(=O)NCc1ccccn1	none (no result: KCNQ2 pot) | Kir21 confirm 67% | HEK293 ctr inactive
O=C(NCCC1=CCCCC1)C(=O)NCc1ccncc1	none
CCOC(=O)c1c(CSC(=N)N)n(C)c2cc(Br)c(OC(C)=O)cc12	none (no result: KCNQ2 pot)
NS(=O)(=O)c1ccc(NC(=O)COc2cccc3ccccc23)cc1	none
COc1ccc(-c2nc(CS(=O)CC(=O)NC3CCCc4ccccc43)c(C)o2)cc1OC (stereo not given)	none (no result: KCNQ2 pot)
COCCCNC(=O)C(=O)C1C(=O)Nc2ccccc21 (stereo not given)	none
CC(C)c1ccc(N(CCc2ccccn2)C(=O)C(C)(C)C)cc1	none
CCc1nc2sc3c(c2c(=O)n1NC(=O)CCl)CCCC3	KCNQ2 pot 5.72 | Kir21 confirm inactive | HEK293 ctr inactive | CHO-K1 Tl ctr inactive | KCNQ1 pot spec inactive | KCNQ2 pot conf inactive | Kir2-1 sel inactive | KCNQ2 W236L MoA inactive

Source: PubChem (Johns Hopkins Ion Channel Center)
